Experiment [1] is described as follows: viability loss in pontine glioma line – cell-based, SU-DIPG-XVII, MIPE5.0, CellTiter-Glo, qHTS, dose response (AID 1347060).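 As to AC50: cells exposed to compound for 48 hours before viability readout.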 Conditions: CellTiter-Glo ATP luminescence. For orientation: Cellular ATP, detected with luciferase, serves as a proxy for viable cell number.
A short description of experiment [2]: viability loss in pontine glioma line – cell-based, SU-DIPG-XIII, MIPE5.0, CellTiter-Glo, qHTS, dose response (AID 1347064; cut-off not given, nearly all actives have AC50 up to about 23 µM;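 as to AC50: cells exposed to compound for 48 hours before the viability read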). Conditions: CellTiter-Glo ATP luminescence.
Experiment [3] in a line: viability loss in pontine glioma line – cell-based, SU-DIPG-XXV, MIPE5.0, CellTiter-Glo, qHTS, dose response (AID 1347065).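 Also: cells exposed to compound for 48 hours before ATP readout.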 Conditions: CellTiter-Glo ATP luminescence.
A short description of experiment [4]: JHH-DIPG-1 glioma cell viability, MIPE5.0 library, CellTiter-Glo luminescence, qHTS (AID 1347067).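 Also: cells exposed to compound for 48 hours before readout.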 The following applies: JHH-DIPG-1 glioma viability, CellTiter-Glo ATP luminescence.
A short description of experiment [5]: growth inhibition of DIPG cells – cell-based, MIPE5.0 library, qHTS (AID 1347068; cut-off not given, nearly all actives have IC50 up to about 30 µM;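 as to IC50: cells exposed to compound for 48 hours before viability readout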). Conditions: SU-DIPG-XXV viability. Background: In qHTS, concentration-response curves come from the screen itself.

Results filed as inconclusive are left out. Calls of active or inactive are those of the source. Unless noted, the limit is not given here; nearly all actives have AC50 up to about 26 µM.

The values that follow come from PubChem BioAssay.

As usually defined, the AC50 is the midpoint of the concentration-response curve, whichever way the signal moves. In the case of `N#Cc1c(N)nc(N)nc1N[C@H](c1nc2c(F)ccc(Cl)c2c(=O)n1-c1cccnc1)C1CC1`, the half-maximal activity concentration (AC50) is 18.6 µM (active) in experiment [1], 13.2 µM (active) in experiment [2] and 11.8 µM (active) in experiment [3].
Consider `O=C(NOCCO)c1ccc2cncn2c1Nc1ccc(I)cc1F`, for which the AC50 in experiment [1] was 0.148 µM (active); in experiment [2], 0.148 µM (active); in experiment [3], 0.332 µM (active); in experiment [4] it was 0.105 µM (active).
As for `CCOC(=N)c1nc2ccc3ncnc(Nc4cc(F)c(F)cc4Cl)c3c2s1`, the AC50 in experiment [1] was 16.6 µM (active); in experiment [2] it was 16.6 µM (active); in experiment [3], 11.8 µM (active); in experiment [4], 14.8 µM (active).
Regarding `CC1Oc2cc(cnc2N)-c2c(nn(C)c2C#N)CN(C)C(=O)c2ccc(F)cc21` (centres undefined), the concentration at half-maximal activity (AC50) in experiment [1] is 14.8 µM (active); in experiment [2], 6.61 µM (active); in experiment [3], 7.42 µM (active). For the same molecule, the call in experiment [4] was inactive.
Regarding `CC[C@@H](C)Nc1cc(C(=O)NC2CC3CC[C@@H](C2)N3c2ccc(C(=O)C3CC3)cn2)c(C)cc1C(N)=O` (some centres undefined), the AC50 was 0.118 µM (active) in experiment [1], 0.166 µM (active) in experiment [2], 0.0934 µM (active) in experiment [3] and 0.148 µM (active) in experiment [4].
`O=C(c1ccc(Nc2nc(C3CC3)cn3c(-c4cn[nH]c4)cnc23)c(F)c1)N1CCOCC1`: the AC50 was 5.25 µM (active) in experiment [1], 5.9 µM (active) in experiment [2], 3.72 µM (active) in experiment [3] and 2.63 µM (active) in experiment [4].
The like results for `CC1(C)OCCn2c1nc1c(N3CCOCC3)nc(-c3cnc(N)nc3)nc12` were, in that order, 3.72 µM (active), 1.86 µM (active), 1.48 µM (active) and 1.32 µM (active).
The term IC50 denotes the point on the concentration scale where inhibition reaches its midpoint. For the molecule `C=CCNC1=C2CC(C)CC(OC)C(O)C(C)/C=C(\C)C(OC(N)=O)C(OC)/C=C/C=C(\C)C(=O)NC(=CC1=O)C2=O` (centres undefined), the AC50 in experiment [1] is 0.59 µM (active); in experiment [2], 1.66 µM (active); in experiment [3], 4.68 µM (active); in experiment [4] it was 0.525 µM (active). Besides, the IC50 in experiment [5] was 3.72 µM (active).
As for `O=C(/C=C\n1cnc(-c2cc(C(F)(F)F)cc(C(F)(F)F)c2)n1)NNc1cnccn1`, the AC50 in experiment [1] is 1.66 µM (active); in experiment [2], 16.6 µM (active); in experiment [3] it was 4.17 µM (active); in experiment [4], 16.6 µM (active). In addition, the IC50 in experiment [5] was 14.8 µM (active).
As to `C=CCN1C[C@H](C(=O)N(CCCN(C)C)C(=O)NCC)CC2c3cccc4[nH]cc(c34)C[C@H]21` (some centres undefined), the molecule was called inactive in experiment [1], in experiment [2], in experiment [3], in experiment [4] and in experiment [5].
For `CCCc1cc(C(=O)N[C@H](Cc2ccc(-c3cccc(OC(F)(F)F)c3)nc2)C(=O)N[C@@H]2CCNC2)sc1C`, the concentration at half-maximal activity (AC50) in experiment [1] is 23.5 µM (active); in experiment [2], 16.6 µM (active); in experiment [3], 20.9 µM (active); in experiment [4], 10.5 µM (active).
The like results for `O=c1cc(N2CCOCC2)oc2c(-c3ccc4c(c3)OCCO4)csc12` were, in that order, 5.25 µM (active), 6.61 µM (active), 8.33 µM (active) and 7.42 µM (active).
In the case of `NS(=O)(=O)Oc1ccc2c3c(c(=O)oc2c1)CCCCC3`, the molecule was called inactive in experiment [1], in experiment [2], in experiment [3] and in experiment [4].
As to `CCc1cc(C(N)=O)ccc1-n1nc(C(C)C)c2c(-n3cnc(-c4cnn(C)c4)c3)ccnc21`, the half-maximal activity concentration (AC50) in experiment [1] is 1.86 µM (active); in experiment [2], 3.72 µM (active); in experiment [3], 1.86 µM (active); in experiment [4] it was 3.32 µM (active). Besides, the IC50 in experiment [5] is 3.32 µM (active).
Take `O=C(Nc1cnn2ccc(N3CCC[C@@H]3c3cc(F)ccc3F)nc12)N1CC[C@H](O)C1`: the molecule was called inactive in experiment [1], in experiment [2], in experiment [3], in experiment [4] and in experiment [5].
In the case of `Cn1nccc1Nc1nccc(-c2ccn([C@H](CO)c3ccc(Cl)c(F)c3)c(=O)c2)n1`, the AC50 in experiment [1] was 18.6 µM (active); in experiment [2], 10.5 µM (active); in experiment [3] it was 18.6 µM (active); in experiment [4] it was 1.48 µM (active).
Take `Nc1ccc(/C=C/C(=O)NCc2cc3cc(-c4ccc(C(=O)N5CCC(F)(F)CC5)cc4)cc(-c4ccc(F)cc4)c3o2)cn1`: the AC50 in experiment [1] is 0.105 µM (active); in experiment [2] it was 0.372 µM (active); in experiment [3], 0.742 µM (active); in experiment [4], 0.525 µM (active).
For the molecule `O=C(/C=C\n1cnc(-c2cc(C(F)(F)F)cc(C(F)(F)F)c2)n1)N1CC(F)(F)C1`, the AC50 is 1.18 µM (active) in experiment [1], 2.63 µM (active) in experiment [2], 13.2 µM (active) in experiment [3] and 9.34 µM (active) in experiment [4].
Regarding `C[C@H](Nc1nc(N[C@H](C)C(F)(F)F)nc(-c2cccc(Cl)n2)n1)C(F)(F)F`, the outcome in experiment [1], in experiment [2], in experiment [3], in experiment [4] and in experiment [5] was inactive.
Regarding `NC(=O)c1ccccc1Nc1ccnc(Nc2cccc(O)c2)n1`, the AC50 in experiment [1] was 2.63 µM (active); in experiment [2], 5.25 µM (active); in experiment [3], 1.32 µM (active); in experiment [4] it was 18.6 µM (active). In experiment [5], the half-inhibitory concentration (IC50) was 4.68 µM (active).
For `Fc1cccc(-n2cnc3c(NCc4nc5c(F)c(F)ccc5[nH]4)nc(N4CCOCC4)nc32)c1`, the AC50 is 0.166 µM (active) in experiment [1], 0.295 µM (active) in experiment [2], 0.332 µM (active) in experiment [3] and 0.209 µM (active) in experiment [4]. In experiment [5], the IC50 is 0.525 µM (active).
As to `O=C(Nc1ccc2[nH]nc(-c3ccncc3)c2c1)[C@@H]1CCN(CC(=O)N2CCN(c3ccc(-c4ncccn4)cc3)CC2)C1`, the AC50 in experiment [1] is 1.05 µM (active); in experiment [2], 1.48 µM (active); in experiment [3], 1.05 µM (active); in experiment [4], 0.525 µM (active).
For `CCN(CC)CCNC(=O)c1c(C)[nH]c(/C=C2/C(=O)Nc3ccc(-c4csc(-c5ccccc5)n4)cc32)c1C`, the AC50 in experiment [1] was 3.32 µM (active); in experiment [2], 2.95 µM (active); in experiment [3], 4.68 µM (active); in experiment [4], 2.95 µM (active).
`COCCOc1cnc2ccn([C@H](C)c3nnc4c(F)cc(-c5cnn(C)c5)cn34)c(=O)c2c1`: the result in experiment [1], in experiment [2], in experiment [3], in experiment [4] and in experiment [5] was inactive.
Regarding `COc1cc(C(=O)O)ccc1NC(=O)[C@@H]1N[C@@H](CC(C)(C)C)[C@](C#N)(c2ccc(Cl)cc2F)[C@H]1c1cccc(Cl)c1F`, the AC50 in experiment [1] was 6.61 µM (active); in experiment [2], 14.8 µM (active); in experiment [3], 9.34 µM (active); in experiment [4], 11.8 µM (active).
With `O=C(CCCc1ccc2cccnc2n1)NCc1cc(-c2ccc(F)c(C(F)(F)F)c2)no1`, the molecule was called inactive in experiment [1], in experiment [2], in experiment [3], in experiment [4] and in experiment [5].
Take `COc1cc(OC)cc(N2CCN(C(=O)Nc3nc4cc(F)ccc4nc3OC)CC2)c1`: the concentration at half-maximal activity (AC50) in experiment [1] was 0.833 µM (active); in experiment [2] it was 2.63 µM (active); in experiment [3], 1.48 µM (active); in experiment [4] it was 1.32 µM (active).
`Cn1cncc1C(N)(c1ccc(Cl)cc1)c1ccc2c(c1)c(-c1cccc(Cl)c1)cc(=O)n2C` (centres undefined): the AC50 is 18.6 µM (active) in experiment [1], 16.6 µM (active) in experiment [2], 8.33 µM (active) in experiment [3] and 18.6 µM (active) in experiment [4].
`Cc1ccc(NC(=O)c2ccc3c(c2)OCCO3)cc1NC(=O)c1ccc2nc(OCCN3CCCC3)ccc2c1`: the AC50 in experiment [1] was 0.129 µM (active); in experiment [2], 0.229 µM (active); in experiment [3] it was 0.0645 µM (active); in experiment [4] it was 0.204 µM (active).
Take `COc1cc(-c2cn(C)c(=O)c3cnccc23)cc(OC)c1CN(C)C`: the molecule was classed as inactive in experiment [1], in experiment [2], in experiment [3], in experiment [4] and in experiment [5].
For the molecule `Nc1nc(N)c2nc(-c3cccc(Cl)c3)c(N)nc2n1`, the concentration at half-maximal activity (AC50) was 1.32 µM (active) in experiment [1], 9.34 µM (active) in experiment [2], 8.33 µM (active) in experiment [3] and 16.6 µM (active) in experiment [4].
Regarding `CO[C@@H]1COCC[C@@H]1N[C@@H]1CC[C@@](C(=O)N2CCc3ncc(C(F)(F)F)cc3C2)(C(C)C)C1`, the molecule was called inactive in experiment [1], in experiment [2], in experiment [3], in experiment [4] and in experiment [5].
